Potency and affinity values are given separately. A number with no mark means an inactive call.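 How the source made its calls: active means fluorescent signal decreased by at least 40%; inconclusive means no clear call, values can overlap the other calls; inactive means the rest, including activity opposite to the expected direction.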

This assay can be described thus: fibronectin fibrillogenesis inhibitors in fibroblasts, dose response, AH1F cells, Alexa488-fibronectin fluorescence, cherry-pick, set 2 (AID 1117283).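 Further: AH1F fibroblasts given Alexa488-labelled fibronectin at 24 nM final.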 The following applies: Alexa488-fibronectin deposition fluorescence, overnight; series mostly up to 35 µM; activity change, negative = inhibition: at the top concentration.
On to `CN(C)C(=O)c1ccc(-c2ccc3c(c2)[C@@H]2[C@@H](CCN2C(=O)c2ccc(F)cc2)[C@H](CO)N3C)cc1`, for which the “activity change, negative = inhibition” value was 10.2%.
For `C[C@H]1CN([C@@H](C)CO)C(=O)c2cc(NC(=O)CCCN(C)C)ccc2O[C@H]1CN(C)Cc1ccc(-c2ccccc2)cc1` the value was -0.102%.
The value for `CO[C@H]1CN(C)C(=O)c2ccc(NC(=O)Nc3ccc(Cl)c(Cl)c3)cc2OC[C@H](C)NC[C@@H]1C` was -11%.
The value for `N#C[C@@H]1[C@H](c2ccccc2C2=CCCCC2)[C@H](CO)N1S(=O)(=O)c1ccccc1` was -8.31%.
`COC(=O)C[C@@H]1CC[C@@H]2[C@@H](COc3ccc(NC(=O)Cc4cccs4)cc3C(=O)N2C)O1`: the “activity change, negative = inhibition” value is -6.16%.
On to `C[C@@H]1CN([C@@H](C)CO)C(=O)c2cc(NC(=O)C3CCCCC3)ccc2O[C@H]1CN(C)Cc1ccc(-c2ccccc2)cc1`, for which the “activity change, negative = inhibition” value is 3.11%.
The value for `N#Cc1ccc(-c2ccc3c(c2)[C@H]2[C@H](CCN2S(=O)(=O)c2cccc(F)c2)[C@H](CO)N3)cc1` was 22.5%; that for `COc1ccc(-c2oc3ncnc(NCCCN4CCOCC4)c3c2-c2ccc(OC)cc2)cc1` was -3.3%; that for `COc1ccc(-c2csc(CCn3nc(C)cc3C)n2)cc1OC` was -4.81%.
The value for `N#C[C@H]1[C@@H](c2ccccc2C2=CCCCC2)[C@H](CO)N1S(=O)(=O)c1ccccc1` was 3.14% [at 30 µM].
For `COCC(=O)Nc1ccc2c(c1)C(=O)N(C)[C@@H]1CC[C@@H](CC(=O)NCc3ccccc3Cl)O[C@@H]1CO2`, the “activity change, negative = inhibition” value was -3.34%.
For `N#C[C@@H]1[C@@H](c2ccccc2C2=CCCCC2)[C@H](CO)N1S(=O)(=O)c1ccccc1`, the “activity change, negative = inhibition” value is 2.88%.
The value for `COc1ccccc1CC(=O)OC(C)C(=O)Nc1ccc(S(=O)(=O)N2CCCCC2)cc1` (configuration not stated) was 10.7%; that for `Cc1ccn2cc(-c3ccc(NC(=O)c4ccco4)cc3)nc2c1` was 6.36%; that for `S=C(NCC1CCCO1)Nc1ccc(Cl)cc1Cl` (configuration not stated) was -0.519%.
For `CO[C@H]1CN(C)C(=O)c2ccc(NC(=O)c3ccc(-c4ccccc4)cc3)cc2OC[C@@H](C)NC[C@@H]1C`, the “activity change, negative = inhibition” value is -7.14%.
The value for `Cc1ccc(S(=O)(=O)N2CC3(C)CN(S(=O)(=O)c4ccc(C)cc4)CC(C)(C2)C3=O)cc1` was -0.415%; that for `CC(=O)Nc1cccc(-c2ccnc3c2CC(C)(C(=O)Nc2cccc(C(F)(F)F)c2)O3)c1` (configuration not stated) was -5.01%; that for `CCOc1ccccc1NC(=O)c1c(NC(=O)CCC(=O)O)sc2c1CCCCC2` was 5.99%.
For `C[C@@H]1CN([C@H](C)CO)C(=O)c2cc(NC(=O)C3CCCCC3)ccc2O[C@H]1CN(C)Cc1ccc(-c2ccccc2)cc1` the value was -2.89%.
The value for `C[C@@H]1CN([C@@H](C)CO)C(=O)c2cc(-c3ccccc3)cnc2O[C@@H]1CN(C)Cc1ccccc1` was 7.12%; that for `CO[C@H]1CN(C)C(=O)c2cc(NC(=O)Nc3ccc(C(F)(F)F)cc3)ccc2OC[C@H](C)NC[C@H]1C` was -0.807%.
Regarding `CO[C@H]1CN(C)C(=O)c2cc(NC(=O)Nc3ccc(Cl)c(Cl)c3)ccc2OC[C@@H](C)NC[C@@H]1C`, the “activity change, negative = inhibition” value is -5.32%.
For `Fc1cnc(N2CCN(c3ccccc3)CC2)nc1N1CCN(c2ccccc2)CC1` the value was 4.07%.
For `CC(C)(C)[S@@](=O)N1Cc2cc(C(=O)NCc3ccccc3F)nc(-c3cccc(-c4cncnc4)c3)c2[C@H]1CCO` the value was 18.3%; for `COc1cccc(CN2CCN(C(=O)c3ccc(-c4ccccc4)cc3)CC2)c1OC`, 0.469%.
Consider `C[C@H]1CN([C@@H](C)CO)C(=O)c2cc(-c3ccccc3)cnc2O[C@H]1CN(C)Cc1ccccc1`, for which the “activity change, negative = inhibition” value was 11.9%.
The value for `CCCCOc1ccc(C(C)NC(=O)C2CCCN(S(=O)(=O)CCC)C2)cc1` (configuration not stated) was 2.62%.
The value for `O=C(CC1Nc2ccccc2NC1=O)Nc1ccc2c(c1)OCO2` (configuration not stated) was -12%; that for `CC(C)CNC(=O)c1coc(=O)c(Br)c1` was 1.96%; that for `O=S(=O)(c1cccc(F)c1)N1CC[C@@H]2[C@@H](CO)Nc3ccc(-c4cccc(F)c4)cc3[C@@H]21` was 4.96% [at 30 µM].
Take `COCC(C)n1c(SCc2nc(N)nc(Nc3ccccc3C)n2)nc2ccccc2c1=O` (configuration not stated): the “activity change, negative = inhibition” value was -3.15%.
Regarding `CN(C)C(=O)c1ccc(-c2ccc3c(c2)[C@H]2[C@H](CCN2C(=O)c2ccc(F)cc2)[C@H](CO)N3C)cc1`, the “activity change, negative = inhibition” value was -3.09%.
In the case of `CO[C@H]1CN(C)C(=O)c2ccc(NC(=O)Nc3cc(Cl)cc(Cl)c3)cc2OC[C@H](C)NC[C@@H]1C`, the “activity change, negative = inhibition” value is 9.25%.
For `CN1c2ccc(-c3ccccc3)cc2[C@H]2[C@H](CCN2C(=O)CN2CCOCC2)[C@H]1CO` the value was -7.43%; for `CCOC(=O)C1=C(C)Nc2nc3ccccc3n2C1c1ccncc1` (configuration not stated), -4.18%; for `Cc1cccc(N2CCN(S(=O)(=O)c3cn(C)cn3)CC2)c1C`, 3.91%.

(Values after PubChem BioAssay AID1117283 (Broad Institute, 2014).)
